In the assay the target is RUNX1 (UniProt Q01196). Briefly: RUNX1 binding intensity (PBM fluorescence) in presence of ETS1, normalised to RUNX1-only experiment (arbitrary fluorescence units); higher = stronger binding. To be noted: RUNX1 concentration 2 nM; ETS1 concentration 25 nM. The procedure:
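Cooperative gcPBM on 36-bp genomic probes with neighbouring ETS1 and RUNX1 sites. Recombinant human RUNX1 (2 nM) was incubated alone or with ETS1 (25 nM) and detected with anti-RUNX1 antibody plus Alexa488 secondary. Values are medians over 4 replicate spots; the RUNX1+ETS1 data were normalised to the RUNX1-only data. The probes sit in constant array flanks that are not printed.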
Chain of RUNX1 (Q01196 whole entry): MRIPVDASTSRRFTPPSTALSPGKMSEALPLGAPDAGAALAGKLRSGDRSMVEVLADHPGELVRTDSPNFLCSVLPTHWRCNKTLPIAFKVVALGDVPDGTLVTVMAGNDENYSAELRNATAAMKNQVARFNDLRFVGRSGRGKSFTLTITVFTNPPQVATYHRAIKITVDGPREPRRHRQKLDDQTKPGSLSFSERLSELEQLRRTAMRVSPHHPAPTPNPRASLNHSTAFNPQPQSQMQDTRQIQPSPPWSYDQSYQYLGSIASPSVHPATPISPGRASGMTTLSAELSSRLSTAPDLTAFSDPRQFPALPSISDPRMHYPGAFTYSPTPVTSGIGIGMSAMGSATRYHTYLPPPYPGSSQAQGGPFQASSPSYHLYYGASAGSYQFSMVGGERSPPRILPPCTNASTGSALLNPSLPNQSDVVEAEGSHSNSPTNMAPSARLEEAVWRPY
Regarding TTGTCGGGTATGGGATGTGGGCAGAGAGTATGATGG, the RUNX1 binding intensity is 797.

Consider TTTCACTTCCGGCATGTTTTTCACCCACAGGGATAT, for which the RUNX1 binding intensity amounted to 2750.

For the sequence AGAACAGCAGGAAATAAATACCCACCTCAGGACTGC, the RUNX1 binding intensity amounted to 887. To GACTTGGGGGAAGTGGCTTGGTTTGCGTGGTTTCTC belongs 1060; to AGGCCGCTTCCTCCCACATGAAACCGCAGGCTTCGG, 10900; to ACGTACGGGATGTGGGAGGTTTGTTTTGACCACACC, 1160. Regarding GTGAACTTCCTCCCCCACTGCCTATTTTTACCGCAG, the RUNX1 binding intensity stood at 3950.

As to GCCCCCGGAAGCTGTCGCCCCGTGCGGTGTGTGCTG, the RUNX1 binding intensity was 1330. To AACACCACTTCCTACTGTGAAACCACACTGTATTTG belongs 2980; to CCCCTTCCCGTTCTCCGAAAGTGCGCGGGTTGGAGC, 1230. Regarding TCACCTCATCACAGGAAACCGCGAGCACCTCCTCCT, the RUNX1 binding intensity was found to be 1770. To GGGCAGGCCGGATGTGGGAGACCACAAAGCCCAAGG belongs 9010; to TGTTCAGGAACAGGAAATGAAACCCCGCAGCTTTGA, 1150; to AATGGGCTTGGTTTCCTGTGGGTTTGTAGCTTTGTA, 2120. To AGTCAAACAGGATGTGGCTGGGGAGGCGGTTGTCAC belongs 2040; to GTATCACTTCCTGTTTTCCTCTGTGGCTTACTGCTG, 3210; to TAAGAGATTTCCTGTAAAGGTAACCACCAGCAAAGA, 1230.

Consider GAGGCGTTTCCGCCTCCTTTTCGCGGTTGCCTTCTC, for which the RUNX1 binding intensity turned out to be 2790. As for AGACCCGGAAATGGTGGGTGTTTCTTGCAACCACGG, the RUNX1 binding intensity was 1240. For the sequence TGATCAGCAAAAGGAAGTGGTTAACATGGCCCAGAA, the RUNX1 binding intensity came to 1990.

With GTCACAGGAAAGAAGGAGCCTCGCCTTAACCGCACC, the RUNX1 binding intensity was 1310.

Take GGCCGGGGGCAGGAAGCTGCGGCGCTGGCTCCCCCC: the RUNX1 binding intensity turned out to be 884.

Consider CACTGCGGAAGCAGTGTAGAGAGGTGGTTATCAGTG, for which the RUNX1 binding intensity came out at 921. Consider CTTTGCAGGAAGCTGGGGTTCACCCACAGCCTTGTT, for which the RUNX1 binding intensity turned out to be 878. To TGCTTCTGAGGAAGTGATCTGTGGTCAAAGAAAGAA belongs 1180; to CGCCTACTCTACTTCCGCGGTCGGCCGGGTAAGGAC, 2900. For CCAAGTGTAAAACGGAAGCTCAACCACGAATCTTAC, the RUNX1 binding intensity came out at 1100. To AACAAACCGGATGGGGTTGCCACCCGCAATCTTGTC belongs 2140; to CACCTCAGCTTCCTGTGTAGCTGGGACCACAGGCAT, 1560; to GGGCTATTGTTTCCTCCCCCATGTGACCACAGCCTC, 1290. AGGCAGCACAGGAAGTTATAACCACATGTACACTTG: the RUNX1 binding intensity was found to be 1960.

In the case of CCTCAATTTCCTGGCCAGAGAAACCACTGCCTCTCA, the RUNX1 binding intensity amounted to 1810.

As for CTCCTGTTCCGGCTCAAAGGGAAACCGCTGCTTTTC, the RUNX1 binding intensity amounted to 1460. To GTGACGGATATCCACCGGGCCCTGTGGTTTCCAACA belongs 986; to GAGGAGGAAAGCGGAAGCGCTGCCCGCAGTGGTAGG, 1270. To TGGCAGCGGGTGCGGAAACCACAGGCCTCCAGGCTT belongs 2470; to CGCCTGCCCCACTTCCGCCCGGACCCGCAGCCCCTA, 3610. To TTAGGCAGAGCTCATTTCCGCCCACATCAAAAGTAA belongs 1110. With GGATGAACAGGAAGCTAAAGTAAATACCACAGTGAC, the RUNX1 binding intensity worked out at 1190. To GGGCTCCCAGAAGGATGTGGTTTCTGAGTACGTTGG belongs 1260.

The record behind these values is the supplement of paper PMC10681739.
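Further: Full-length recombinant human ETS1 or RUNX1 bound to double-stranded 36-bp genomic probes on microarrays, detected by protein-specific primary antibody and Alexa488 secondary, spot fluorescence as median of four replicate spots.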
